From PubChem
IL1B secr inh: qHTS for Inhibitors of Inflammasome Signaling: IL-1-beta AlphaLISA Primary Screen; THP-1 LPS/ATP IL-1B secretion, AlphaLISA, 16 h; hits give low values; hit rate 4.7% among 360,000; activity change, % at 57.5 µM; in the data active = activity change below about -50%; inconclusive = mostly about -30% to -49%
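Secreted IL-1B measured by AlphaLISA bead assay after 16 h compound exposure of THP-1 cells; compounds (final up to 57.5 uM) added 1 h before LPS (250 ng/mL) and ATP (1.25 mM) stimulation; lower signal means less secretion.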
TDP1 cell CPT: qHTS for Inhibitors of human tyrosyl-DNA phosphodiesterase 1 (TDP1): qHTS in cells in presence of CPT; chicken DT40 Tdp1-/-;hTDP1 cells + 20 nM CPT, ATP luminescence, 48 h; hit rate 12% among 420,000; Potency, µM (titrated, usually from 46.2 µM), without a hit: top-dose activity change, negative = growth inhibition, actives largely listed as inhibitors; note: potency is the fitted concentration of half-maximal effect; nearly all actives have a fitted effect of over 55% in size
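Cell growth measured by CellTiter-Glo luminescence after a minimum 48 h, 37 C compound exposure with 20 nM CPT in Tdp1-knockout DT40 cells stably expressing hTDP1, seeded 400/well; qHTS titration format.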
Gal4-VP16 FLuc: VP16 counterscreen qHTS for inhibitors of ROR gamma transcriptional activity; Potency, µM (titrated, usually from 53.6 µM), without a hit: at the top dose activity, negative = inhibition, usual class: inhibitors; AID 2546, 2010; Drosophila S2 Gal4-VP16 UAS-luciferase, luminescence, 20 h; hit rate 3.5% among 310,000;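 note: Gal4-VP16 expression switched on by copper sulfate through the metallothionein promoter; potency is the fitted concentration of half-maximal effect; nearly all actives have a fitted effect of over 50% in size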
RORg inh: qHTS for inhibitors of ROR gamma transcriptional activity; Drosophila S2 Gal4-RORgamma UAS-luciferase reporter, 20 h; Potency, µM (titrated, usually from 53.6 µM), without a hit: top-dose activity change, negative = inhibition, usual class: inhibitors; hit rate 5.4% among 310,000; note: potency is the fitted concentration of half-maximal effect; nearly all actives have a fitted effect of over 60% in size
Target sequence (P51450 whole entry, looked up, the tested form may be a part): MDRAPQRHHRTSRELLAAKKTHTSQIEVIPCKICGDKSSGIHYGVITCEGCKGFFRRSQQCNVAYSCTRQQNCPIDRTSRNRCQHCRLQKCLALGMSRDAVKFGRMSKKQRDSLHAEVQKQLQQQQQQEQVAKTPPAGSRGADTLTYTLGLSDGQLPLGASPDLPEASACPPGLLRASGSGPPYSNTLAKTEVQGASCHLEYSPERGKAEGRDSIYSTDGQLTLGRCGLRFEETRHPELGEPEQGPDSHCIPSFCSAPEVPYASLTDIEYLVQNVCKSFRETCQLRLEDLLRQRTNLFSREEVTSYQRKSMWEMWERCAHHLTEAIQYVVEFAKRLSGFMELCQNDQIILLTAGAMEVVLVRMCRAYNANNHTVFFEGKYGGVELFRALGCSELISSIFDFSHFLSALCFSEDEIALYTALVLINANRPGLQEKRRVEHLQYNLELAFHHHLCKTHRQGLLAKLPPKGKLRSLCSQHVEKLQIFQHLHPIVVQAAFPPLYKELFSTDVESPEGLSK
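Drosophila Schneider cells stably carrying a metallothionein-driven Gal4 DBD–ROR gamma fusion and a UAS-Photinus luciferase reporter were exposed to compound for 1 hr, then induced with copper sulfate (700 uM final) for 20 hr at ambient temperature before luminescence reading.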
ELG1 repair inh: qHTS screen for small molecules that inhibit ELG1-dependent DNA repair in human embryonic kidney (HEK293T) cells expressing luciferase-tagged ELG1 | HEK293T ELG1-luciferase reporter, luminescence, 16 h; DNA damage induced by 5-fluorouridine | Potency, µM (titrated, usually from 46.1 µM), without a hit: at the top dose activity change, negative = inhibition, usual class: inhibitors | hit rate 2.3% among 330,000 | AID 504467, 2011; note: potency is the fitted concentration of half-maximal effect; nearly all actives have a fitted effect of over 55% in size
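Cells (2,000 per well) received 5-fluorouridine plus test compound or DMSO and were incubated 16 hr at 37 °C, 5% CO2. Luciferase activity was read by luminescence 30 min after ONE-Glo addition; signal suppression marked inhibition of damage-induced ELG1 function.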
DT40 TDP1 no CPT: qHTS for Inhibitors of human tyrosyl-DNA phosphodiesterase 1 (TDP1): qHTS in cells in absence of CPT | hit rate 15% among 420,000 | AID 686978, 2013 | DT40 Tdp1-/- hTDP1 cells, no CPT, ATP luminescence, 48 h | Potency, µM (titrated, usually from 46.2 µM), inactives show at the top dose activity change, negative = growth inhibition, hits mostly inhibitors; note: potency is the fitted concentration of half-maximal effect; nearly all actives have a fitted effect of over 55% in size
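A cellular qHTS used chicken DT40 cells lacking endogenous Tdp1 but carrying stably transfected human TDP1. Compounds were applied without camptothecin, and cell growth kinetics were judged by ATP-dependent luminescence after ≥48 hr.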
* hit, by the source's call; [ ] = dose if it differs, or a comment. This is a sample that favours compounds with a hit; in the whole collection about 21% have one here. Unless noted, calls come from the whole dose curve; as a rule, active = well fitted curve in the direction sought with a large enough effect; inconclusive = small, poorly fitted or top-dose-only effect, or another doubt; inactive = no such curve, though single readings can be large; an effect the other way counts as inactive or inconclusive. % is set by controls: 0 for no effect and ±100 for the full control effect.

How did CCCCCC(=O)NNC(=S)NC(C)=O do in these assays?
IL1B secr inh: 15.6; TDP1 cell CPT: inconclusive; Gal4-VP16 FLuc: -9.3%; RORg inh: -40.0%; ELG1 repair inh: -2.4%; DT40 TDP1 no CPT: 18.4µM*

Results for NS(=O)(=O)c1ccc(NC(=O)Nc2ccc(C(F)(F)F)cc2)cc1 ?
IL1B secr inh: -57.9*; TDP1 cell CPT: inconclusive; Gal4-VP16 FLuc: -0.9%; RORg inh: 1.0%; ELG1 repair inh: 0.0%; DT40 TDP1 no CPT: 18.4µM*

How did CCN(c1ccccc1)S(=O)(=O)c1ccc(C(=O)NC2CCN(Cc3ccccc3)CC2)cc1 do in these assays?
IL1B secr inh: inconclusive; TDP1 cell CPT: 8.2µM*; ELG1 repair inh: inconclusive; DT40 TDP1 no CPT: 7.31µM*

How did CN1CCN(c2ncnc3c2ncn3[C@H]2CN(Cc3ccc(Cl)cc3)C[C@@H](CO)O2)CC1 do in these assays?
IL1B secr inh: -4.4; TDP1 cell CPT: inconclusive; DT40 TDP1 no CPT: inconclusive

How did O=C(c1coc(=O)c(Br)c1)N1CCCc2ccccc21 do in these assays?
IL1B secr inh: 22.4; TDP1 cell CPT: 1.84µM*; Gal4-VP16 FLuc: inconclusive; RORg inh: 1.1%[10 µM]; ELG1 repair inh: inconclusive; DT40 TDP1 no CPT: 2.59µM*

What do the screens show for `COc1cccc2[nH]c(C(=O)NCC3CCCO3)cc12` (stereo unspecified)?
IL1B secr inh: 36.5; TDP1 cell CPT: -4.1%; Gal4-VP16 FLuc: 14.6%; RORg inh: -1.2%; ELG1 repair inh: inconclusive; DT40 TDP1 no CPT: 30.5%

Results for COc1ccc(C)cc1N(C)C(=O)CCc1nc(-c2ccccc2F)no1 ?
TDP1 cell CPT: 18.4µM*; DT40 TDP1 no CPT: inconclusive

What do the screens show for `N=C(CC(O)COc1ccccc1-c1ccccc1)N1CCCCC1` (stereo unspecified)?
TDP1 cell CPT: 5.17µM*; Gal4-VP16 FLuc: -8.9%; RORg inh: -2.3%; DT40 TDP1 no CPT: 3.26µM*

How did CC(=O)c1ccc(N2CCN(C(=O)c3ccc(S(=O)(=O)NCc4ccco4)cc3)CC2)cc1 do in these assays?
IL1B secr inh: -27.5; TDP1 cell CPT: 20.6µM*; ELG1 repair inh: inconclusive; DT40 TDP1 no CPT: 16.4µM*

Results for CCNC(=S)NNC(=O)c1cc(-c2cc(C)ccc2C)nc2ccccc12 ?
IL1B secr inh: 5.0; TDP1 cell CPT: 14.6µM*; Gal4-VP16 FLuc: -21.9%; RORg inh: 0.355µM*; ELG1 repair inh: 1.3%; DT40 TDP1 no CPT: 14.6µM*

How did CN1C2=CC=CC=CC2=[N+](C)C12C([N+](=O)[O-])=CC(=[N+]([O-])[O-])C=C2[N+](=O)[O-] (stereo unspecified) do in these assays?
TDP1 cell CPT: inconclusive; Gal4-VP16 FLuc: -13.5%; RORg inh: -44.7%; ELG1 repair inh: -0.8%; DT40 TDP1 no CPT: 2.06µM*

How did O=[N+]([O-])c1ccc(O)c(C2=NNC(c3ccccc3F)C2)c1 (stereo unspecified) do in these assays?
IL1B secr inh: -57.6*; TDP1 cell CPT: 23.1µM*; Gal4-VP16 FLuc: inconclusive; RORg inh: 6.31µM*; ELG1 repair inh: inconclusive; DT40 TDP1 no CPT: 16.4µM*

How did O=C1NC(=O)C2(N1)C(=O)c1cccc3cccc2c13 (stereo unspecified) do in these assays?
IL1B secr inh: 19.7; TDP1 cell CPT: -1.5%; DT40 TDP1 no CPT: inconclusive

Results for O=C1C(Cl)=C(NCc2ccco2)C(=O)c2ccccc21 ?
IL1B secr inh: -95.2*; TDP1 cell CPT: 11.6µM*; DT40 TDP1 no CPT: 8.2µM*

Results for CCOC(=O)c1sc(NC(=O)C(CC)OC(=O)C(CC(C)C)NC(=O)c2ccccc2)nc1C (stereo unspecified) ?
IL1B secr inh: -21.5; TDP1 cell CPT: -10.5%; Gal4-VP16 FLuc: -3.2%; RORg inh: 14.3%; ELG1 repair inh: inconclusive; DT40 TDP1 no CPT: -11.5%

How did COc1cccc(-n2c(-c3ccco3)nc3c(cnn3-c3ccccc3C)c2=O)c1 do in these assays?
TDP1 cell CPT: 20.6µM*; DT40 TDP1 no CPT: 18.4µM*

How did Cc1ccc(CSC2=NC(C)(C)Nc3ccccc32)c(C)c1 do in these assays?
TDP1 cell CPT: -27.8%; DT40 TDP1 no CPT: inconclusive

What do the screens show for `CCCCn1c(N)c(N(CCOC)C(=O)CCS(=O)(=O)c2ccc(C)cc2)c(=O)[nH]c1=O`?
IL1B secr inh: -26.1; TDP1 cell CPT: -0.6%; DT40 TDP1 no CPT: -3.7%

Results for CCCCOC(=O)c1ccc(OC(=O)c2sc3ncn(Cc4cccc(F)c4)c(=O)c3c2C)cc1 ?
TDP1 cell CPT: -9.9%; DT40 TDP1 no CPT: -16.9%

How did O=C(Nc1ccc(N2CCN(C(=O)c3ccco3)CC2)cc1)c1ccc(Br)cc1 do in these assays?
IL1B secr inh: -0.7; TDP1 cell CPT: -6.1%; Gal4-VP16 FLuc: -8.4%; RORg inh: -12.6%; ELG1 repair inh: -0.8%; DT40 TDP1 no CPT: inconclusive

What do the screens show for `COc1ccccc1-c1nnc2sc(COc3ccc(Cl)cc3)nn12`?
IL1B secr inh: -85.5*; TDP1 cell CPT: inconclusive; Gal4-VP16 FLuc: -9.2%; RORg inh: inconclusive; ELG1 repair inh: -10.8%; DT40 TDP1 no CPT: 16.4µM*

How did O=C(Nc1ccccc1N1CCOCC1)c1cc(-c2ccncc2)nc2ccccc12 do in these assays?
IL1B secr inh: -7.4; TDP1 cell CPT: 11.6µM*; Gal4-VP16 FLuc: -2.5%[10 µM]; RORg inh: 3.4%; ELG1 repair inh: 14.6µM*; DT40 TDP1 no CPT: 11.6µM*

What do the screens show for `Cc1c(C(=O)N2CCN(S(=O)(=O)c3cccs3)CC2)oc2ccc(F)cc12`?
IL1B secr inh: -10.5; TDP1 cell CPT: inconclusive; ELG1 repair inh: 5.17µM*; DT40 TDP1 no CPT: 16.4µM*

What do the screens show for `COc1cccc(S(=O)(=O)N(C)C[C@@H]2Oc3cc(Br)ccc3S(=O)(=O)N([C@@H](C)CO)C[C@@H]2C)c1`?
IL1B secr inh: -11.0; TDP1 cell CPT: inconclusive; DT40 TDP1 no CPT: 25.9µM*
